SUMO Mot1 rescue: SUMOylation pathway inhibition by Mot1-301 growth rescue; S. cerevisiae Mot1-301 growth rescue, ATP luminescence, 38.5C; percent above DMSO median, 100 means doubled; growth rescue, % at 18.8 µM; 320,000 tested, 1% active; AID 2716;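 active = every valid replicate shows activation above 250% relative to neutral control wells; inactive = the rest, any valid replicate at or below 250%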;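 note: OY570 slx delta 5 strain wells were the positive control but not used for scaling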
PfM18AAP inh-1: blocks P. falciparum M18 aspartyl aminopeptidase. recombinant PfM18AAP, H-Glu-NHMec fluorogenic cleavage. 290,000 tested, 1.2% active. inhibition, % at 7.35 µM;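 active = inhibition above the campaign mean inhibition over all tested compounds plus 3 SD, cut at about 28% in these data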;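 note: 0% = plate median of test compound wells and 100% = 2 mM ZnCl2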
HIF act: HIF pathway transcriptional activation | U2OS HRE-luciferase reporter, luminescence; normalized: DMSO 0%, desferrioxamine 100% | 300,000 tested, 0.32% active | activation, % at 7.5 µM (by protocol);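 active = mean activation of at least 10% of the iron chelator positive control signal, with at least half of replicates also reaching 10%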
ALR H2O2 inh: inhibitors of human sulfhydryl oxidase ALR. 290,000 tested, 3.8% active. AID 485317. inhibition, % (test concentration not listed). purified ALR, DTT oxidation, H2O2 HRP-luminol luminescence. P55789;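 active = mean replicate inhibition above about 79%, with every replicate also reaching it, limit read from the data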
Target sequence (P55789 whole entry, looked up): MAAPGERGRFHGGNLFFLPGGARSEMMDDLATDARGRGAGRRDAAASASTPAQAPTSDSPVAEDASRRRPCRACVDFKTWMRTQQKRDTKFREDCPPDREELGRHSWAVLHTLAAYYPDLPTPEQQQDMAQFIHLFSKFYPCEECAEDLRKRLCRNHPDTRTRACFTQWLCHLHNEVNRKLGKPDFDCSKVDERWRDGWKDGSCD
PfM18AAP inh-2: confirmation of Plasmodium falciparum M18 aspartyl aminopeptidase inhibitors; shares compounds with PfM18AAP inh-1; recombinant PfM18AAP, H-Glu-NHMec fluorogenic cleavage; inhibition, % at 7.35 µM; 2,400 tested, 28% active;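 active = mean inhibition over replicate wells above the hit cutoff set for the earlier primary screen, cut at about 29% in these data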;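 note: 0% = median of test compound wells and 100% = 2 mM ZnCl2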
CTSL1 counter: counter-screen for PFM18AAP inhibitors: confirmation of human cathepsin L inhibitors; shares compounds with PfM18AAP inh-1; purified cathepsin L1, Z-Leu-Arg-MCA fluorescence; inhibition, % at 5.96 µM; 2,400 tested, under 10 active;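 active = average inhibition across replicates above the hit cutoff set in the earlier primary screen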;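 note: 0% = median of test compound wells and 100% = Z-Phe-Ala-diazomethylketone 1 µM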
Target sequence (P07711 whole entry, looked up): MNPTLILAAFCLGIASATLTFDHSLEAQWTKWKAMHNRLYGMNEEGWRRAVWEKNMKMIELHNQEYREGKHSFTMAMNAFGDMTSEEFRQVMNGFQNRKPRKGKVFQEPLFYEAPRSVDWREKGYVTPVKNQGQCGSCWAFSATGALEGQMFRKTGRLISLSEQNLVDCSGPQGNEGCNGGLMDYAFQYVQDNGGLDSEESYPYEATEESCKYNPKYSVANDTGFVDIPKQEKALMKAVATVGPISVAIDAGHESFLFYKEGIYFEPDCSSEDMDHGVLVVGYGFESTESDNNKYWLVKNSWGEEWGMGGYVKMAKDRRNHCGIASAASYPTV
* = called active by the depositor. Rows were chosen to be rich in hits. Some 5.3% of all compounds tested hit in one or more screens of this group.

`COc1ccc(-c2cc(-c3ccccc3)nc(NN)n2)cc1OC` gave SUMO Mot1 rescue -5.1, PfM18AAP inh-1 33.8*, HIF act 2.4, ALR H2O2 inh 33.2, PfM18AAP inh-2 5.3 and CTSL1 counter 3.0.
`O=C(NCc1n[nH]c(=S)n1-c1ccc(Br)cc1)c1cccs1` gave SUMO Mot1 rescue 75.8, PfM18AAP inh-1 34.1*, HIF act 0.1, ALR H2O2 inh 46.2, PfM18AAP inh-2 -11.6 and CTSL1 counter -8.4.
`Cc1ccccc1CN1CCC(N2CCC(C(=O)NCC3CCCO3)CC2)CC1` (stereo not given) gave SUMO Mot1 rescue -14.6, PfM18AAP inh-1 3.8, HIF act -0.5 and ALR H2O2 inh -4.4.
`CNC[C@H](O)c1ccc(O)c(O)c1` gave SUMO Mot1 rescue -7.2, PfM18AAP inh-1 54.3*, HIF act -0.4, ALR H2O2 inh 60.2, PfM18AAP inh-2 65.9* and CTSL1 counter -8.0.
COc1ccc(/C(C)=N/Nc2cccc(C(=O)O)c2)cc1OC was read as SUMO Mot1 rescue 9.5, PfM18AAP inh-1 13.2, HIF act 0.5 and ALR H2O2 inh -13.8.
`Cc1n[nH]c(=S)n1Cc1ccccc1` gave SUMO Mot1 rescue 145.7, PfM18AAP inh-1 6.2, HIF act 0.0 and ALR H2O2 inh 34.9.
O=C(Nc1ccc(N2CCN(c3ncccc3C(F)(F)F)CC2)nc1)c1cccs1 was read as SUMO Mot1 rescue 13.3, PfM18AAP inh-1 2.0, HIF act -0.2 and ALR H2O2 inh -2.2.
`CCCN(CC(=O)Nc1ccccc1OC)C(=O)c1cccc(S(=O)(=O)Nc2ccc(OC)cc2)c1` gave SUMO Mot1 rescue -8.1, HIF act -0.9 and ALR H2O2 inh 1.0.
`CCOC(=O)c1[nH]c2ccc(F)cc2c1NC(=O)c1ccccc1C(=O)O` gave SUMO Mot1 rescue -3.9, PfM18AAP inh-1 33.3*, HIF act -22.0, ALR H2O2 inh 65.6, PfM18AAP inh-2 -34.1 and CTSL1 counter 3.0.
Screening Oc1ccc(/C=N/NC(=S)NCCN2CCOCC2)c(O)c1 returned SUMO Mot1 rescue -6.2, PfM18AAP inh-1 52.1*, HIF act 0.1, PfM18AAP inh-2 27.4 and CTSL1 counter 12.2.
Screening CN(C)S(=O)(=O)c1cccc(-n2sc3ccccc3c2=O)c1 returned SUMO Mot1 rescue -5.3, PfM18AAP inh-1 43.4*, PfM18AAP inh-2 42.6* and CTSL1 counter 2.1.
NC(=O)C1=C[C@H](c2ccc3c(c2)OCO3)C[C@H](OCc2ccc(CO)cc2)O1 was read as SUMO Mot1 rescue 2.2, PfM18AAP inh-1 12.2, HIF act 2.9 and ALR H2O2 inh -48.0.
CC(C)C(NC(=O)C12CC3CC(CC(C3)C1)C2)C(=O)NC1=NCCS1 (stereo not given) was read as PfM18AAP inh-1 1.8, HIF act -0.4 and ALR H2O2 inh -5.2.
`O=C(Nc1ccc(Cl)c(Cl)c1)Nn1cnnc1` gave SUMO Mot1 rescue 50.9, PfM18AAP inh-1 76.5*, HIF act -16.3, ALR H2O2 inh -5.9, PfM18AAP inh-2 70.8* and CTSL1 counter -1.2.
COc1cc(/C=N/Nc2nncn2/N=C/c2ccc(O)c(OC)c2)ccc1O was read as SUMO Mot1 rescue -8.2, PfM18AAP inh-1 62.6*, HIF act 0.6, ALR H2O2 inh 99.3*, PfM18AAP inh-2 41.6* and CTSL1 counter 2.0.
For CCOC(=O)c1c(NC(C)=O)sc2c1C1CCN2CC1 the results were SUMO Mot1 rescue 2.9, PfM18AAP inh-1 -0.2, HIF act -2.0 and ALR H2O2 inh 5.6.
O=C(c1ccc2c(=O)n(Cc3ccccc3)c(=S)[nH]c2c1)N1CCOCC1 was read as SUMO Mot1 rescue -2.1, PfM18AAP inh-1 8.2, HIF act -1.3 and ALR H2O2 inh 38.1.
For CC(=O)c1ccc(OCCCC(=O)N(CCC2=CCCCC2)c2c(N)n(Cc3ccccc3)c(=O)[nH]c2=O)cc1 the results were SUMO Mot1 rescue 11.1, HIF act 0.7 and ALR H2O2 inh -4.1.
Screening CC1=NNC(=O)/C1=C\c1cn(-c2ccccc2)nc1-c1ccc(F)cc1 returned PfM18AAP inh-1 38.9*, HIF act 2.4, PfM18AAP inh-2 64.1* and CTSL1 counter -0.1.
For O=C(N/N=C/c1ccc(-c2ccc([N+](=O)[O-])cc2)o1)[C@H]1C[C@@H]1c1ccccc1 the results were SUMO Mot1 rescue -3.3, PfM18AAP inh-1 32.5*, HIF act 0.0, PfM18AAP inh-2 -37.4 and CTSL1 counter 2.6.
NC(=O)C(=CNc1nc(-c2ccc(Cl)c(Cl)c2)cs1)C(N)=O was read as PfM18AAP inh-1 68.7*, PfM18AAP inh-2 53.0* and CTSL1 counter -1.6.
For Cc1ccc(Nc2nc(=O)[nH]nc2C)cc1 the results were SUMO Mot1 rescue 564.9, PfM18AAP inh-1 -3.6, HIF act -0.4 and ALR H2O2 inh -0.2.
`COc1ccc(NC(=S)NNC(=S)Nc2cccc(C(F)(F)F)c2)cc1` gave SUMO Mot1 rescue -50.7, PfM18AAP inh-1 41.7*, HIF act 0.6, ALR H2O2 inh 13.7, PfM18AAP inh-2 -18.5 and CTSL1 counter 0.0.
O=C(CSCc1ccc(F)cc1)NCc1ccc2c(c1)OCO2 was read as SUMO Mot1 rescue 21.9, PfM18AAP inh-1 -5.5, HIF act 0.1 and ALR H2O2 inh 6.2.
`O=c1/c(=C/c2cccc3ccccc23)sc2ncnn12` gave SUMO Mot1 rescue 73.0, PfM18AAP inh-1 43.7*, HIF act -0.7, ALR H2O2 inh -16.6, PfM18AAP inh-2 35.4* and CTSL1 counter -4.6.
For CC(=O)Nc1ccc(N2CCOCC2)c([N+](=O)[O-])c1 the results were SUMO Mot1 rescue 4.7, PfM18AAP inh-1 -2.5, HIF act -0.1 and ALR H2O2 inh 1.1.
Nc1c(Cl)cc(-c2[nH]c3cc(C(=O)NCCO)ccc3c(=O)c2O)cc1Cl was read as SUMO Mot1 rescue 497.6, PfM18AAP inh-1 40.2*, HIF act 0.5, ALR H2O2 inh -2.6, PfM18AAP inh-2 -4.0 and CTSL1 counter 1.4.
For O=C(CN1CCN(S(=O)(=O)c2ccc(F)cc2)CC1)c1ccc(O)c(O)c1 the results were SUMO Mot1 rescue -18.5, PfM18AAP inh-1 73.0*, HIF act -0.5, PfM18AAP inh-2 33.9* and CTSL1 counter 3.6.
Screening CCN(CC)C(=O)c1sc(NC(=O)C(C)C)c(C#N)c1C returned SUMO Mot1 rescue -9.5, PfM18AAP inh-1 -14.4, HIF act -0.1 and ALR H2O2 inh -10.8.
For Cc1[nH][nH]c(=O)c1C(c1ccc(N(C)C)c(Br)c1)c1c(C)[nH][nH]c1=O the results were SUMO Mot1 rescue -17.6, PfM18AAP inh-1 35.7*, HIF act -0.3, ALR H2O2 inh 16.6, PfM18AAP inh-2 16.9 and CTSL1 counter 5.0.
CC(C)CC1CC(C)(c2csc(NNC(=O)c3ccccc3)n2)OC1=O (stereo not given) was read as SUMO Mot1 rescue 12.4, PfM18AAP inh-1 33.2*, HIF act 0.9, ALR H2O2 inh 51.2, PfM18AAP inh-2 -9.7 and CTSL1 counter -0.8.
O=C(O)C[C@H]1c2cc(C(F)(F)F)ccc2S(=O)(=O)N1Cc1ccccc1 was read as SUMO Mot1 rescue 1.6 and HIF act -0.2.
